Calls of active or inactive are those of the source. How the source made its calls: active means hit-call score of the fitted dose curve at least 0.9, where 1 is the maximum; inactive means score below 0.9.
Columns and labels:
Settings in all cases: mRNA level, 48 h; actives raise or lower the signal
[1] = read-out: Heat shock 70 kDa protein 1 (HSPA1A), gene 3303; experiment: LTEA_HepaRG_HSPA1A: Life Technologies and Expression Analysis (LTEA) Assay for Heat shock 70 kDa protein 1 (HSPA1A) using HepaRG (AID 2283502)
Procedure, shortened: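 Differentiated human HepaRG cells in serum-free induction medium were exposed in duplicate for 48 h to eight concentrations (top 100 uM, half-log steps, 0.5% DMSO). HSPA1A mRNA was quantified by qRT-PCR, normalized to ACTB, GAPDH and POLR2A, and fitted bidirectionally against DMSO.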

[2] = read-out: Hypoxia-inducible factor 1-alpha (Homo sapiens) (UniProt Q16665); experiment: LTEA_HepaRG_HIF1A: Life Technologies and Expression Analysis (LTEA) Assay for Hypoxia-inducible factor 1 (HIF1A) Trancription factor using HepaRG (AID 2283503)
Procedure, shortened: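 HepaRG, 48 h exposure, 8-pt half-log series from 100 uM, 0.5% DMSO vehicle, duplicates. Readout: HIF1A transcript by qRT-PCR (Fluidigm array), housekeeping-normalised. Bidirectional curve fit vs DMSO baseline.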

[3] = read-out: 3-Hydroxy-3-Methylglutaryl-CoA Synthase 2 (HMGCS2), HMGCS2 (gene 3158); experiment: LTEA_HepaRG_HMGCS2: Life Technologies and Expression Analysis (LTEA) Assay for 3-Hydroxy-3-Methylglutaryl-CoA Synthase 2 (HMGCS2) using HepaRG (AID 2283504)
Procedure, shortened: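 Human HepaRG cells in serum-free induction medium were exposed in duplicate for 48 h to 8-point half-log series from 100 uM top in 0.5% DMSO. HMGCS2 mRNA measured by TaqMan qRT-PCR, normalised to ACTB, GAPDH, POLR2A; bidirectional fit versus DMSO.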

HGF (gene 3082) = experiment: LTEA_HepaRG_HGF: Life Technologies and Expression Analysis (LTEA) Assay for Hepatocyte Growth Facto (HGF) using HepaRG (AID 2283505)
Procedure, shortened: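 Differentiated HepaRG cells in serum-free induction medium exposed 48 h in duplicate, 8 half-log concentrations from 100 uM in 0.5% DMSO. HGF mRNA by qRT-PCR, normalised to ACTB, GAPDH, POLR2A; bidirectional fitting.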

[4] = read-out: Insulin Like Growth Factor 1 (IGF1), IGF1 (gene 3479); experiment: LTEA_HepaRG_IGF1: Life Technologies and Expression Analysis (LTEA) Assay for Insulin Like Growth Factor 1 (IGF1) using HepaRG (AID 2283506)
Procedure, shortened: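 Differentiated human HepaRG cells were dosed for 48 h in serum-free induction medium with 0.5% DMSO, eight half-log concentrations up to 100 uM, in duplicate. IGF1 mRNA was quantified by qRT-PCR normalized to ACTB, GAPDH, POLR2A; bidirectional fitting versus DMSO.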

[5] = read-out: Intercellular Adhesion Molecule 1 (ICAM1), ICAM1 (gene 3383); experiment: LTEA_HepaRG_ICAM1: Life Technologies and Expression Analysis (LTEA) Assay for Intercellular Adhesion Molecule 1 (ICAM1) using HepaRG (AID 2283507)
Procedure, shortened: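 Differentiated human HepaRG cells in serum-free induction medium exposed 48 h in duplicate to 8 half-log concentrations (top 100 uM, 0.5% DMSO). ICAM1 mRNA quantified by TaqMan qRT-PCR, normalized to ACTB, GAPDH and POLR2A; bidirectional fitting versus DMSO.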

[6] = read-out: Insulin-like growth factor-binding protein 1 (IGFBP1), IGFBP1 (gene 3484); experiment: LTEA_HepaRG_IGFBP1: Life Technologies and Expression Analysis (LTEA) Assay for Insulin-like growth factor-binding protein 1 (IGFBP1) using HepaRG (AID 2283508)
Procedure, shortened: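 HepaRG cells, plated 48 h then switched to serum-free induction medium, exposed in duplicate for 48 h to 8-point half-log series from 100 uM in 0.5% DMSO. mRNA measured by qRT-PCR, normalized to ACTB/GAPDH/POLR2A; bidirectional fit versus DMSO.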

[7] = read-out: Interleukin 6 Receptor (IL6R), IL6R (gene 3570); experiment: LTEA_HepaRG_IL6R: Life Technologies and Expression Analysis (LTEA) Assay for Interleukin 6 Receptor (IL6R) using HepaRG (AID 2283510)
Procedure, shortened: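 Differentiated human HepaRG cells, plated 48 h then switched to serum-free induction medium, were dosed in duplicate for 48 h at eight half-log concentrations up to 100 uM in 0.5% DMSO. IL6R mRNA quantified by qRT-PCR, normalized to ACTB/GAPDH/POLR2A; bidirectional fit versus DMSO.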

[8] = read-out: Keratin 19 (KRT19), KRT19 (gene 3880); experiment: LTEA_HepaRG_KRT19: Life Technologies and Expression Analysis (LTEA) Assay for Keratin 19 (KRT19) using HepaRG (AID 2283512)
Procedure, shortened: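 Differentiated HepaRG cells in serum-free induction medium, exposed 48 h in duplicate to 8 half-log concentrations up to 100 uM in 0.5% DMSO. KRT19 mRNA by qRT-PCR, normalized to ACTB, GAPDH, POLR2A; bidirectional fit vs DMSO.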

[9] = read-out: JUN Transcription Factor, JUN (gene 3725); experiment: LTEA_HepaRG_JUN: Life Technologies and Expression Analysis (LTEA) Assay for JUN Transcription Factor using HepaRG (AID 2283513)
Procedure, shortened: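 Differentiated HepaRG cells were exposed to chemicals for 48 h in serum-free induction medium, 8 concentrations from 100 uM in half-log steps, 0.5% DMSO vehicle, in duplicate. JUN mRNA was quantified by TaqMan qRT-PCR, normalized to ACTB, GAPDH, POLR2A.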

[10] = read-out: Lipase C (LIPC), LIPC (gene 3990); experiment: LTEA_HepaRG_LIPC: Life Technologies and Expression Analysis (LTEA) Assay for Lipase C (LIPC) using HepaRG (AID 2283514)
Procedure, shortened: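 Read-out is LIPC transcript level by TaqMan qRT-PCR, normalized to three housekeeping genes, after 48 h chemical treatment of human HepaRG liver cells. Curves span eight concentrations topping at 100 uM; activity in either direction scored relative to 0.5% DMSO.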

[11] = read-out: MicroRNA 122 (MIR122), gene 406906; experiment: LTEA_HepaRG_MIR122: Life Technologies and Expression Analysis (LTEA) Assay for MicroRNA 122 (MIR122) using HepaRG (AID 2283516); further: the transcript read is the microRNA miR-122
Procedure, shortened: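 Differentiated human HepaRG cells were exposed 48 h in serum-free induction medium to eight half-log concentrations (top 100 uM, 0.5% DMSO). Transcript level was measured by TaqMan qRT-PCR, normalized to ACTB, GAPDH and POLR2A, and fitted bidirectionally versus DMSO.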

[12] = read-out: matrix metalloproteinase-10 (MMP10), MMP10 (gene 4319); experiment: LTEA_HepaRG_MMP10: Life Technologies and Expression Analysis (LTEA) Assay for matrix metalloproteinase-10 (MMP10) using HepaRG (AID 2283517)
Procedure, shortened: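 Gain or loss of MMP10 mRNA is fitted relative to the 0.5% DMSO vehicle. The human hepatic line HepaRG receives a 48-hour serum-free exposure, in duplicate, with a maximum concentration of 100 uM.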

MYC, MYC (gene 4609) = experiment: LTEA_HepaRG_MYC: Life Technologies and Expression Analysis (LTEA) Assay for MYC using HepaRG (AID 2283518)
Procedure, shortened: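 Differentiated HepaRG cells exposed 48 h in serum-free induction medium to 8 concentrations (top 100 uM, half-log steps; 0.5% DMSO), duplicate. MYC mRNA measured by Fluidigm qRT-PCR, normalized to ACTB, GAPDH, POLR2A; bidirectional fit versus DMSO.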

[13] = read-out: matrix metalloproteinase-3 (MMP3), MMP3 (gene 4314); experiment: LTEA_HepaRG_MMP3: Life Technologies and Expression Analysis (LTEA) Assay for matrix metalloproteinase-3 (MMP3) using HepaRG (AID 2283519)
Procedure, shortened: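 HepaRG, human; 48 h dosing, 8 conc. (max 100 uM, half-log), duplicate, 0.5% DMSO. Readout: MMP3 transcript by Fluidigm TaqMan qRT-PCR, ACTB/GAPDH/POLR2A-normalised. Gain or loss fitted vs DMSO.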

[14] = read-out: Paternally Expressed 10 (PEG10), PEG10 (gene 23089); experiment: LTEA_HepaRG_PEG10: Life Technologies and Expression Analysis (LTEA) Assay for Paternally Expressed 10 (PEG10) using HepaRG (AID 2283520)
Procedure, shortened: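 Differentiated HepaRG cells, plated 48 h then switched to serum-free induction medium, were exposed in duplicate for 48 h to eight half-log concentrations topping at 100 uM in 0.5% DMSO. PEG10 mRNA was quantified by TaqMan qRT-PCR, normalised to ACTB, GAPDH and POLR2A.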

[15] = read-out: Nuclear factor NF-kappa-B p105 subunit (Homo sapiens) (UniProt P19838); experiment: LTEA_HepaRG_NFKB1: Life Technologies and Expression Analysis (LTEA) Assay for Nuclear Factor Kappa B Subunit 1 (NFKB1) using HepaRG (AID 2283521)
Procedure, shortened: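 HepaRG, 48 h exposure; 8-pt half-log series from 100 uM in 0.5% DMSO; duplicates. Readout: NFKB1 mRNA by qRT-PCR (Fluidigm arrays), housekeeping-normalized. Gain/loss fit vs DMSO baseline.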

[16] = read-out: Interleukin 6 (IL6), IL6 (gene 3569); experiment: LTEA_HepaRG_IL6: Life Technologies and Expression Analysis (LTEA) Assay for Interleukin 6 (IL6) using HepaRG (AID 2283509)
Procedure, shortened: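 HepaRG, ~100,000 cells/well, 48 h pre-culture; serum-free induction medium; cmpd 8-pt half-log from 100 uM, 0.5% DMSO, duplicate, 48 h. Lysis in RLT, TaqMan qRT-PCR; gain or loss vs DMSO.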

[17] = read-out: Potassium channel subfamily K member 1 (KCNK1), KCNK1 (gene 3775); experiment: LTEA_HepaRG_KCNK1: Life Technologies and Expression Analysis (LTEA) Assay for Potassium channel subfamily K member 1 (KCNK1) using HepaRG (AID 2283511)
Procedure, shortened: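 Gain or loss of KCNK1 mRNA is the read-out, quantified by qRT-PCR against three housekeeping genes after 48 h chemical treatment of human HepaRG liver cells. Concentrations ran from 100 uM downward in half-log steps, vehicle 0.5% DMSO.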

[18] = read-out: Lipoprotein lipase (LPL), LPL (gene 4023); experiment: LTEA_HepaRG_LPL: Life Technologies and Expression Analysis (LTEA) Assay for Lipoprotein lipase (LPL) using HepaRG (AID 2283515)
Procedure, shortened: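 Read-out is LPL transcript level by qRT-PCR, normalized to three housekeeping genes and fitted bidirectionally against the DMSO control. Human HepaRG cells received chemicals for 48 h at up to 100 uM.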

Measured: AC50

Sequence of Nuclear factor NF-kappa-B p105 subunit (Homo sapiens) (P19838 whole entry, looked up): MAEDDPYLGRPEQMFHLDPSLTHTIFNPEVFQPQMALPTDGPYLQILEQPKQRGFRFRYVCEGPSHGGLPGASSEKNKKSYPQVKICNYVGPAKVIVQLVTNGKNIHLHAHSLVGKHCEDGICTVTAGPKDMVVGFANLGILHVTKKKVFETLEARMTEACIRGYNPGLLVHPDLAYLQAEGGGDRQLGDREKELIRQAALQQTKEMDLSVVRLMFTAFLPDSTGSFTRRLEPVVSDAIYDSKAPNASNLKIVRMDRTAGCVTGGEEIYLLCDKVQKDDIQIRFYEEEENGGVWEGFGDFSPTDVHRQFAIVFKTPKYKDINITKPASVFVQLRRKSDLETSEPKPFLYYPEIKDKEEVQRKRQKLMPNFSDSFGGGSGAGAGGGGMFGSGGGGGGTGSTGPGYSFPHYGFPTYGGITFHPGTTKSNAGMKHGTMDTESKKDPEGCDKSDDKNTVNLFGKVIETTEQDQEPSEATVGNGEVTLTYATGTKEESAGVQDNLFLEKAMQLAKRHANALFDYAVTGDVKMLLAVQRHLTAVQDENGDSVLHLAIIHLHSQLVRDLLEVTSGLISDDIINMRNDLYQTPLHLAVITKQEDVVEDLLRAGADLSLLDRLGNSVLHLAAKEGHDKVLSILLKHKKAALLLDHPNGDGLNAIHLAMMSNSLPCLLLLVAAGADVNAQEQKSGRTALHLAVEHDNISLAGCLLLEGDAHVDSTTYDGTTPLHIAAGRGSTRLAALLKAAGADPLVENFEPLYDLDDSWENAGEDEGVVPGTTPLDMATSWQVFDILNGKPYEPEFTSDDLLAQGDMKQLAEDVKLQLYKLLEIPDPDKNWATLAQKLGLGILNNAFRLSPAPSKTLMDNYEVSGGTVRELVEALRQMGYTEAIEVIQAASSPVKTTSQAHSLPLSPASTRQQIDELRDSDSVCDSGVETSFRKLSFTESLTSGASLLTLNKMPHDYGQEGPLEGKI
Sequence of Hypoxia-inducible factor 1-alpha (Homo sapiens) (Q16665 whole entry, looked up): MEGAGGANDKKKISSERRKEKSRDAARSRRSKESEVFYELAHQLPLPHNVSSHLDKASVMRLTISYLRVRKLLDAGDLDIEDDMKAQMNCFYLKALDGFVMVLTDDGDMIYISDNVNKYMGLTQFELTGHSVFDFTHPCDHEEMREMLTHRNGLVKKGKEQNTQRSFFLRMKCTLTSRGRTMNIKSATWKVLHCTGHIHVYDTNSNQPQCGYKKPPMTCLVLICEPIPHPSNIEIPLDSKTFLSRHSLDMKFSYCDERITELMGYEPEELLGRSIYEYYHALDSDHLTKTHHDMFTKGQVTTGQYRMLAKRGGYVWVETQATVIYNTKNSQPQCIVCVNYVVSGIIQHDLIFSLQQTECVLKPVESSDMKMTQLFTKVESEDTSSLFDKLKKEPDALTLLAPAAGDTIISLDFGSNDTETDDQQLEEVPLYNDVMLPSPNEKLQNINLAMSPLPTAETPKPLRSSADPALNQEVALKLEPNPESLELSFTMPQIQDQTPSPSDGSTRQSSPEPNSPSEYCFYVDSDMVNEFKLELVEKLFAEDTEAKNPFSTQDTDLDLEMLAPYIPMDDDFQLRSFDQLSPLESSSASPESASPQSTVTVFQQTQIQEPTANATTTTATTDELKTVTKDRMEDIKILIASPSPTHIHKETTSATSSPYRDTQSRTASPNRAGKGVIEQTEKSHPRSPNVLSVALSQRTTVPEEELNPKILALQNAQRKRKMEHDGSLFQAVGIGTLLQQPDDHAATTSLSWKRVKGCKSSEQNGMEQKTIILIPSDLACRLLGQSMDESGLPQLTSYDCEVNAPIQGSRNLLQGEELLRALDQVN

ClC1=C(Cl)C2(Cl)C3C(Cl)C=CC3C1(Cl)C2(Cl)Cl (stereo not given)
active: [1] 24 µM | [2] 33.8 µM | [4] 5.6 µM | MYC, MYC (gene 4609) 37.1 µM
not listed: [16] | [17] | [18]
inactive: all other assays above

CN(C)C(=O)Nc1ccc(Cl)cc1
not listed: [11] | [16] | [17] | [18]
inactive: all other assays above

CO[C@@H]1[C@H](OC(=O)NC(=O)CCl)CC[C@]2(CO2)[C@H]1[C@@]1(C)O[C@@H]1CC=C(C)C
active: [4] 3.17 µM
not listed: [2]
inactive: all other assays above

CCC(C)c1ccc(O)cc1 (stereo not given)
not listed: [16] | [18]
inactive: all other assays above

CCCCOC(=O)c1ccccc1C(=O)OCc1ccccc1
not listed: [16] | [17] | [18]
inactive: all other assays above

OCCOCCO
not listed: [2] | [11] | [15] | [18]
inactive: all other assays above

CS(=O)(=O)NC(=O)c1cc(Oc2ccc(C(F)(F)F)cc2Cl)ccc1[N+](=O)[O-]
active: [3] 7.76 µM | [14] 31 µM
not listed: [2] | [15] | [17]
inactive: all other assays above

O=C1CCCO1
active: [3] 50 µM | [18] 50 µM | [13] 83.1 µM
not listed: [15] | [16] | [17]
inactive: all other assays above

CCOc1cccc(C2(N3CCN(c4ccccc4)CC3)CCC(C)CC2)c1 (stereo not given)
active: [13] 89.9 µM
not listed: [2] | [15] | [18]
inactive: all other assays above

CN(C)c1ccc(C(=O)c2ccc(N(C)C)cc2)cc1
active: [8] 13.5 µM | [10] 33 µM | [14] 22.3 µM
not listed: [16] | [17]
inactive: all other assays above

N#CC(Br)(Br)C(N)=O
not listed: [2] | [11] | [18]
inactive: all other assays above

c1ccc(N=Nc2ccccc2)cc1
not listed: [4] | [11] | [16] | [17]
inactive: all other assays above

c1ccc(C2CO2)cc1 (stereo not given)
not listed: [2] | [11] | [15]
inactive: all other assays above

Oc1ccccc1Cl
not listed: [2]
inactive: all other assays above

COC(=O)Nc1nc2ccccc2[nH]1
active: [8] 7.44 µM
not listed: [2] | [11] | [15]
inactive: all other assays above

CC(C)(O)c1cnn2c(-c3ccc(F)c(-c4c(F)cccc4C#N)c3)cnc2n1
active: [3] 13.1 µM | [4] 1.35 µM | [10] 2.9 µM
not listed: [11] | [16] | [18]
inactive: all other assays above
